Test results taken from PubChem BioAssay (NCI).
About 83,000 compounds went through this panel and 20% of them were active in at least one assay; those are over-represented in the sample as a whole.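 96-well plates, one dose, 48 hours. Percent growth reported; active if below 10.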 A number with no mark means an inactive call. Active and inactive are the calls of the source.

What was measured:
Assay in all cases: NCI-60 one-dose screen, 48 h (100 = growth as untreated, 0 = no growth, -100 = all killed)
Conditions in all cases: 10 µM unless noted
[1] = test system: NCI-H23 lung
[2] = test system: NCI-H226 lung
[3] = test system: HOP-62 NSCLC
[4] = test system: NCI-H460 lung
[5] = test system: HOP-92 NSCLC
[6] = test system: NCI-H522 lung
[7] = test system: A549/ATCC NSCLC
[8] = test system: 786-0 renal
[9] = test system: COLO 205 colon
[10] = test system: NCI-H322M lung

Row | SMILES | growth [1] | growth [2] | growth [3] | growth [4] | growth [5] | growth [6] | growth [7] | growth [8] | growth [9] | growth [10]
1 | Cc1nc2sc(C(=O)Nc3cccc(Cl)c3C)c(N)c2cc1C(C)O (centres undefined) | 32.6% | 95.8% | 25.5% | 11.1% | 43.2% | -24.9% (active) | 24.7% | 35.6% | -4.18% (active) | 
2 | O=C(O)c1cc(N=Nc2ccc(-c3ccc(N=Nc4c(S(=O)(=O)O)cc5ccc(Nc6ccccc6)cc5c4O)cc3)cc2)ccc1O | 92.6% | 116% | 94.6% | 113% | 114% | 89.7% | 104% | 106% | 114% | 
3 | Cc1nnc(/N=C2\NC(=O)/C(=C/c3ccc(N(C)C)cc3)S2)s1 |  | 89.2% | 65.8% | 33.2% | 85.1% | 2.45% (active) | 63.5% | 76.8% | 98.7% | 85.5%
4 | C=C(C)[C@@H]1CC[C@]2(C(=O)OCCOCCOCC[P+](c3ccccc3)(c3ccccc3)c3ccccc3)CC[C@]3(C)[C@H](CC[C@@H]4[C@@]5(C)CC[C@H](OC(=O)C(Cl)Cl)C(C)(C)[C@@H]5CC[C@]43C)[C@@H]12 | 0.446% (active) | -2.33% (active) | 11% | -13.3% (active) | -67.5% (active) | -24.4% (active) | 6.87% (active) | -85.1% (active) | -83.7% (active) | 
5 | O=C1CS/C(=N/c2nnc(-c3ccc(O)cc3)s2)N1 | 90% | 105% | 83.7% | 107% | 111% | 88.6% | 89.9% | 95% | 97.7% | 
6 | O=C(Nc1ccc2ncnc(Nc3ccc(F)c(Cl)c3)c2c1)c1ccccc1 | 74.6% | 72.2% | 72.3% | 30.4% | 97.2% | 55.6% | 50.4% | 47.7% | 97.3% | 
7 | C[C@H]1[C@H](C)CC[C@]2(C(=O)OCCOCCOCC[P+](c3ccccc3)(c3ccccc3)c3ccccc3)CC[C@]3(C)C(=CC[C@@H]4[C@@]5(C)CC[C@H](OC(=O)C(Cl)Cl)C(C)(C)[C@@H]5CC[C@]43C)[C@H]12 | 5.49% (active) | 15% | 25.3% | 6.27% (active) | -26.6% (active) | -15.3% (active) | 11.2% | -38.3% (active) | -7.06% (active) | 
8 | O=C1NCc2ccc3c(-c4cccc(Cl)c4)c[nH]c3c21 | 35.5% | 89.6% | 22.7% | 12.9% | 52.7% | 1.89% (active) | 15.8% | 31.4% | -27% (active) | 
9 | CCc1ccc(OCc2ccccc2C(=O)Nc2ccc3nc(C)cc(N)c3c2)cc1 | -73.2% (active) | -45.8% (active) | -78.6% (active) | -67.6% (active) | -87.2% (active) | -84.5% (active) | -73.6% (active) | -88.9% (active) | -79% (active) | 
10 | O=C(O)c1cn(C2CC2)c2cc(N3CCN(C(=O)CSc4nnc(-c5ccc(Cl)cc5)n4-c4ccccc4)CC3)c(F)cc2c1=O | 96.2% | 98.8% | 80.7% | 104% | 79.6% | 72.7% | 94.3% | 104% | 109% | 
11 | CCOC(=O)c1c(C)nc2c(c1N)/C(=C/c1ccc[nH]1)C(=O)N2Cc1ccc(C(F)(F)F)cc1 | 51.8% | 38.1% | 23.6% | 16.8% | 41.1% | 43.3% | 48.9% | 22.9% | 75.6% | 
12 | O=C(/C(=C/c1ccc([N+](=O)[O-])cc1)SCc1ccc(F)cc1)c1ccc(Cl)cc1 | 58.9% | 64.6% | 76.8% | 82.4% | 69.6% | -41.4% (active) | 86.8% | 82.5% | 64% | 
13 | O=C(CCl)N1CCCc2ccccc21 | 101% | 101% | 107% | 99.3% | 97.2% | 96.8% | 109% | 104% | 108% | 
14 | C=C1C(=O)O[C@H]2[C@H]1CC/C(COC(=O)c1cccnc1)=C\CC[C@@]1(C)O[C@@H]21 |  | 78.5% | 85.2% | 84.8% | 49.2% | 28.7% | 80.1% | 63.8% | 52.9% | 104%
15 | CCCCCCCc1n(Cc2ccc3ccccc3c2)c2ccccc2[n+]1Cc1ccc2ccccc2c1 |  | -70.8% (active) | -70.6% (active) | -73% (active) | -84.4% (active) | -81.1% (active) | -77.5% (active) | -65.1% (active) | -75.8% (active) | -86% (active)
16 | CNC(=O)c1cc(Oc2ccc3c(c2)sc2nc(-c4ccc(NC(C)=O)cc4)cn23)ccn1 |  | 72.3% | 41.5% | 49.8% | 35.3% | 28.4% | 59.6% | 33.8% | 47% | 69.6%
17 | COc1ccc2oc(=O)cc(-c3nc4ccc(N)cc4[nH]3)c2c1 |  | 72% | 70.8% | 102% | 80.2% | 64.1% | 90% | 96.8% | 84.9% | 
18 | COc1ccc(-c2cc(-c3nnc(SCC(=O)Nc4ccc(C(C)=O)cc4)o3)c3ccccc3n2)cc1 |  | 17.1% | -33.9% (active) | -54.4% (active) | -10.1% (active) | -28.7% (active) | 22.3% | -72.3% (active) | 21.7% | 79.9%
19 | O=c1cc(/C=N\Nc2nc(-c3ccc(Cl)cc3Cl)cs2)c2cc(Cl)ccc2o1 |  | 87.9% | 80.3% | 96.1% | 82.2% | 88.6% | 88.3% | 96.9% | 107% | 95.3%
20 | COC1=CC2C=C(C3N(c4ccccc4)NC(=O)[C@@H]4CCCN34)C(=O)NC2C=C1 (some centres undefined) |  | 105% | 93.1% | 110% | 124% | 87.6% | 107% | 99.5% | 111% | 93.5%
21 | [2H]c1nc(Nc2ncc3cc(C(=O)N(C)C)n(C4CCCC4)c3n2)c([2H])c([2H])c1N1C([2H])([2H])C([2H])([2H])NC([2H])([2H])C1([2H])[2H] |  | 74.6% | 52.3% | 59.1% | 65.8% | 61.8% | 45% | 52.9% | 28.1% | 

Row | SMILES | growth [1] | growth [2] | growth [3] | growth [4] | growth [5] | growth [6] | growth [7] | growth [8] | growth [9] | growth [10]
22 | COc1ccc(C2C(c3ccccc3)C(=O)N2c2cc(OC)c(OC)c(OC)c2)cc1I (centres undefined) |  | 60.6% | 24.7% | 4.29% (active) | 42.5% | -9.3% (active) | 16.9% | 17.4% | -64.3% (active) | 42.9%
23 | O=C(O)c1cn(C2CC2)c2cc(N3CCN(Cc4nnc(Nc5ccccc5)o4)CC3)c(F)cc2c1=O |  | 108% | 99.8% | 104% | 104% | 92.7% | 98.3% | 94.9% | 104% | 
24 | O=C(N/N=C/C[C@@H]1[C@@H](/C=C/[C@@H](O)COc2cccc(Cl)c2)[C@H](O)C[C@@H]1O)c1ccncc1 |  | 89.3% | 79.4% | 102% | 93.7% | 69.9% | 89% | 105% | 113% | 101%
25 | COc1ccc2nc(-c3ccc(OC)c(OC)c3)cc(-c3nnc(SCC(=O)Nc4ccc(C(C)=O)cc4)o3)c2c1 |  | 96.9% | 107% | 105% | 116% | 88.3% | 94% | 101% | 116% | 103%
26 | COc1ccc2[nH]c3nc4cnccc4cc3c2c1 |  | 111% | 96.3% | 103% | 139% | 87.3% | 99.6% | 104% | 111% | 105%
27 | O=C(O)CCNC1CCCCC1 |  | 93.9% | 91.6% | 99.3% | 100% | 79.7% | 102% | 101% | 95.8% | 115%
28 | Cc1cc2ccccc2c[n+]1CC(=O)c1ccc(-c2ccccc2)cc1 |  | 60.8% | 67.1% | 45.9% | 27.8% | 26.8% | 53.3% | 65.9% | 32.5% | 78.3%
29 | C=CCn1c(CN2CCN(c3cc4c(cc3F)c(=O)c(C(=O)O)cn4C3CC3)CC2)n[nH]c1=S |  | 110% | 99.8% | 108% | 104% | 87.9% | 101% | 95.6% | 102% | 88.6%
30 | N#Cc1c(NC(=O)c2cccs2)[n+]([O-])c2cc(C(F)(F)F)ccc2[n+]1[O-] |  | 97.1% | 112% | 109% | 33.2% | 77.4% | 96.1% | 114% | 109% | 93.7%
31 | C#C[C@@]1(O)[C@@H](CO)O[C@@H](n2cc(Cl)c3c(N)ncnc32)[C@@H]1O |  | 1.13% (active) | -4.82% (active) | -19.1% (active) | -27.1% (active) | -29% (active) | -31.1% (active) | -58.8% (active) | -39.4% (active) | -3.01% (active)
32 | O=C(O)COc1ccc2c(=O)c3sc4c(=O)c5ccccc5c(=O)c4c3c(=O)c2c1 |  | 28.6% | -81.1% (active) | -63.2% (active) | 104% | 10.9% | -44.8% (active) | 70.9% | -46.2% (active) | 
33 | C=C(C)[C@@H]1CC[C@]2(C(=O)N=C=S)CC[C@]3(C)[C@H](CC[C@@H]4[C@@]5(C)CCC(=O)C(C)(C)[C@@H]5CC[C@]43C)[C@@H]12 |  | 48.8% | 30.1% | 6.85% (active) | 18.2% | 15.3% | 26.2% | 37.2% | -19.1% (active) | 42.8%
34 | CC[C@]12C=CCN3CC[C@@]4(c5cc(NC(=O)CCC(=O)O[C@H]6CC[C@H]7[C@@H]8CC[C@H]9CC(=O)CC[C@]9(C)[C@H]8CC[C@]67C)c(OC)cc5N(C)[C@H]4[C@@](O)(C(=O)OC)[C@@H]1OC(C)=O)[C@@H]32 |  | 70.9% | 95.6% | 64.5% | 52.4% | 63.6% | 56.7% | 74.7% | 69.1% | 99%
35 | CCCCC(=O)Nc1c(C(=O)Nc2ccccc2)sc2nc3c(cc12)C(OC(=O)CCCC)CCC3 (centres undefined) |  | 92.6% | 101% | 85.9% | 84.4% | 77% | 105% | 84.1% | 90.3% | 113%
36 | Cc1nccc2c3ccc(OCc4cn(-c5ccc(Cl)cc5)nn4)cc3n(CC(C)C)c12 |  | 42% | 35.6% | 17% | 8.37% (active) | 1.04% (active) | 30.7% | 2.68% (active) | -22.6% (active) | 66.1%
37 | C=C1C(=O)O[C@H]2[C@H]1CC/C(COC(=O)c1c[nH]c3ccccc13)=C\CC[C@@]1(C)O[C@@H]21 |  | -78.3% (active) | -43.3% (active) | 2.46% (active) | -59.7% (active) | -66.7% (active) | -7.16% (active) | -92% (active) | -53.5% (active) | 16%
38 | C=C(C)[C@@H]1CC[C@]2(C(=O)n3ccnc3)CC[C@]3(C)[C@H](CC[C@@H]4[C@@]5(C)CCCNC(C)(C)[C@@H]5CC[C@]43C)[C@@H]12 |  | 64.5% | 66.3% | -71.8% (active) | 51.5% | 50.7% | 23% | 29.9% | -69.8% (active) | 66.9%
39 | CNc1cccc2c1C(=O)c1cccc(N)c1C2=O |  | 82.4% | 89.3% | 52.4% | 20.5% | 62.3% | 59.8% | 38% | 7.33% (active) | 75.3%
40 | O=C(Nc1ccc(N=Cc2ccccc2O)cc1)NC1C=c2ccccc2=CC1 (centres undefined) |  | 87.8% | 101% | 108% | 109% | 93.3% | 87.9% | 98.2% | 117% | 98.6%
41 | CCOC(=O)c1cnn(-c2nc(-c3ccc(F)cc3)c(C#N)c(N3CCOCC3)n2)c1N |  | 92.1% | 111% | 100% | 98.7% | 90.6% | 93.9% | 82.5% | 107% | 105%
42 | COc1cc(/C=N/Nc2nc(-c3ccc(F)cc3)c(C#N)c(N3CCOCC3)n2)ccc1O |  | 97.8% | 104% | 102% | 80% | 99.3% | 89.6% | 82% | 101% | 97.4%
